Only some compounds are listed: those with a hit (about 13% of all), similar ones and a draw of the others.
HCV inhibitor = qHTS Assay for Inhibitors of Hepatitis C Virus (HCV); Huh7.5.1 HCVcc-Cre infection, luciferase reporter, 44 h; Potency, µM (series often up to 41.8 µM), for the others: at the highest dose activity change, negative = inhibition, usual class: inhibitors; 340,000 tested, 3.4% active; AID 651820, 2012; active = well fitted inhibition curve with a large enough effect; inconclusive = small, poorly fitted or top-dose-only effect, or another doubt; inactive = no such curve, though single readings can be large or run the other way; note: potency is the fitted concentration of half-maximal effect; % is set by controls: 0 for no effect and ±100 for the full control effect
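After 44 h co-culture of compound, cells and HCVcc-Cre (~0.5 moi), substrate is added for 15 min at room temperature and luciferase measured over 15 sec. Cells were seeded at 1,000/well and pre-cultured 4 h.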
LASV entry inh = qHTS for Inhibitors of binding or entry into cells for Lassa Virus; Lassa virus pseudotype entry inhibition, cell reporter; 300,000 tested, 1.2% active; AID 540256, 2011; Potency, µM (doses to about 37.9 µM), without a hit: at the top dose activity change, negative = inhibition, hits mostly inhibitors; calls by dose curve; tested in HEK293 cells; note: potency is the fitted concentration of half-maximal effect; % is set by controls: 0 for no effect and ±100 for the full control effect; nearly all actives have a fitted effect of over 50% in size
FMDV inh = High Throughput Screening for Foot and Mouth Disease Virus Antivirals. AID 1159524, 2015. FMDV antiviral cell-based qHTS. 410,000 tested, 1.2% active. Potency, µM (titrated, usually from 57.9 µM), for the others: top-dose activity change, negative = inhibition, most hits filed as inhibitors; calls by dose curve; tested in HEK293T cells; note: read-out not given here; potency is the fitted concentration of half-maximal effect; % is set by controls: 0 for no effect and ±100 for the full control effect; nearly all actives have a fitted effect of over 45% in size
Marburg entry inh = qHTS for inhibitors of binding or entry into cells for Marburg Virus; AID 540276, 2011; 300,000 tested, 1.8% active; Marburg virus pseudotyped entry inhibition, cell reporter; Potency, µM (doses to about 37.8 µM), for inactives: at the highest dose activity change, negative = inhibition, usual class: inhibitors; calls by dose curve; tested in HEK293 cells; note: potency is the fitted concentration of half-maximal effect; % is set by controls: 0 for no effect and ±100 for the full control effect
Shiga inhibitor = A qHTS for Small Molecule Inhibitors of Shiga Toxin; AID 2315, 2010; Vero cells, Shiga toxin protein synthesis inhibition reporter; 290,000 tested, 9.2% active; inhibition, % at 38.7 µM; in the data active = inhibition mostly above about 28%, no sharp cut-off; inactive = mostly below about 43%; note: 0% is about no effect
Cycloheximide cs = Cycloheximide Counterscreen for Small Molecule Inhibitors of Shiga Toxin. cell reporter, cycloheximide protein synthesis inhibition counterscreen. max response, %. 300,000 tested, 12% active. AID 2314, 2010; in the data active = max response mostly above about 13%, no sharp cut-off; inactive = mostly below about 14%; note: read at 38.3 µM for the half of the compounds with a filed dose; 0% is about no effect
Starred values were filed as active, the others as inactive; u = inconclusive; x = no result given; [ ] = another dose, or the depositor's remark.

SMILES | HCV inhibitor | LASV entry inh | FMDV inh | Marburg entry inh | Shiga inhibitor | Cycloheximide cs
Cc1ccc(NC(=O)CNCc2ccccc2Cl)cc1S(=O)(=O)N(C)C | -11.8% | u | 61.4% | 3.7% | 57.7* | 40.0*
Cc1ccc(S(=O)(=O)C(CNC(=O)COc2ccc(Cl)cc2)c2ccco2)cc1 (centres undefined) | x | -28.5%[46.1 µM] | -18.7% | x | x | x
O=C(NN1C(=O)C2C3C=CC(C4CC34)C2C1=O)c1cccc(Cl)c1 (centres undefined) | 17.1% | 14.6% | 14.3% | 15.9% | 132.2* | 47.6*
CCOC(=O)c1c(C)[nH]c(C(=O)OCC(=O)Nc2cc(C)ccc2OC)c1C | -1.6% | -1.2% | -5.5% | 16.6%[46.1 µM] | -15.4 | -3.8
Cc1ccccc1NC(=O)c1ccc2c(c1)C(=O)N(CC(C)C)C2=O | -5.2% | 17.3%[46.1 µM] | 13.9% | 9.5%[46.1 µM] | x | -2.7
Cc1nc2ccccn2c1C(=O)/C=C/c1ccc(F)cc1 | -5.4% | u | -20.6% | -28.1% | 94.8* | 54.5*
O=C(O)CC/C(=N/Nc1ccc([N+](=O)[O-])cc1)C(=O)O | 0.6% | x | -14.8% | x | 22.5 | 9.9
CCCNC(=O)c1cc(-c2ccc(OC)cc2)on1 | -16.6% | u | 18.4% | 10.3µM* | 69.5* | 50.8*
Cc1ccc(CCNC(=O)CNS(=O)(=O)c2ccc3nc(C)sc3c2)cc1 | -8.2% | x | 22.2% | x | -4.7 | -9.4
CNC(=O)c1cccc(NC(=O)c2cc(-c3ccccc3)nc3c2cnn3C(C)C)c1 | 3.16µM* | x | u | x | x | x
CCCCNC(=O)c1cc(-c2ccc(OC)cc2)on1 | -1.1% | -9.2% | 60.9% | u | 193.6* | 52.0*
Cc1cc(C)c2c(N)c(C(=O)NC3CC3)sc2n1 | 5.6% | -0.4% | 21.1% | 6.3% | 15.2 | 12.8
CN(C)C(CNC(=O)CSc1nnc(-c2ccco2)o1)c1ccccc1 (centres undefined) | 14.4% | -0.1% | -26.7% | -5.0% | -4.1 | -1.6
O=C1NC(=O)N(Cc2ccccc2)C(=O)/C1=C/c1cnn(-c2ccccc2)c1 | x | x | x | x | 51.3* | 30.4*
Cc1ccccc1Cn1c2ccccc2c2cnn(CC(=O)NC3CCC(C)CC3)c(=O)c21 (centres undefined) | x | 7.9%[46.1 µM] | 4.2% | u | x | x
Cc1cc(/C=C2\NC(=S)N(C)C2=O)ccc1N1CCCC1 | u | 18.2%[46.1 µM] | 7.4% | 3.2%[46.1 µM] | 94.6* | 32.8*
O=C(NCCN1CCOCC1)c1cc(-c2ccc(F)cc2)nc2ccccc12 | -1.5% | u | -6.3% | 22.2% | x | x
Nc1nc(N)c2cc(CNc3ccc(Cl)c(Cl)c3)ccc2n1 | x | x | 35.5µM* | x | x | x
CCn1c2ccccc2c2cc(/C=N/O)ccc21 | 11.2µM* | 6.2% | -20.8% | -29.8% | 1.4 | -2.8
Cn1ccnc1SCC(=O)Nc1nc2ccccc2s1 | -12.3% | x | 68.9% | x | 71.8* | 34.2*
O=C(Nc1nc(-c2ccccc2)c(-c2ccccc2)o1)c1ccc(F)cc1 | u | -10.8% | -11.0% | 10µM* | 6.6 | 0.4
COc1ccccc1-c1cc(C(=O)N2CCc3ccccc3C2)c2ccccc2n1 | x | x | x | -0.7% | -8.1 | -1.4
CN=C1S/C(=C\c2ccc(O)c(OC)c2)C(=O)N1C | -18.9% | u | 22.2% | -29.6% | x | x
O=C1CC(N2CCN(c3ccc(O)cc3)CC2)C(=O)N1Cc1cccs1 (centres undefined) | 1.7% | u | -22.1% | -0.3% | 2.6 | -2.4
CCN(Cc1cc2ccccc2[nH]c1=O)S(=O)(=O)c1ccc(OC)cc1 | u | x | -26.0% | x | 25.2 | 1.7
SMILES | HCV inhibitor | LASV entry inh | FMDV inh | Marburg entry inh | Shiga inhibitor | Cycloheximide cs
COc1ccc(C(=O)Nc2cc3c4c(c2)CC(=O)N4CCC3)c(OC)c1 | 3.98µM* | u | 80.1% | 8.6% | x | x
NC(=O)c1c(NC(=O)CN2CCCC2)sc2c1CCCC2 | u | 0.3% | 10.9% | 0.5% | 20.6* | 25.8*
CC(C)n1ncc2c(C(=O)Nc3ccc(S(C)(=O)=O)cc3)cc(C3CC3)nc21 | 5.62µM* | x | 0.0% | x | x | x
O=C(Nc1cnccn1)c1cccs1 | 1.7% | 17.0% | 41.5% | 3.7% | 66.2 | 19.4*
O=C(Nc1cc2c(cc1Br)OCCCO2)c1ccccc1 | 8.7% | 0.7% | 20.6% | u | 123.2* | 78.3*
O=C(CNCc1ccccc1)Nc1ccc(F)cc1 | 21.8% | 17.3% | 25.7% | -1.0% | 13.9 | 34.6*
CC(C(=O)NC1CCCC1)N1CCN(S(=O)(=O)c2ccc(C(C)(C)C)cc2)CC1 (centres undefined) | 11.4% | x | -26.5% | x | x | x
COc1ccccc1N1CCN(S(=O)(=O)c2ccc(-c3cc(C(F)(F)F)on3)s2)CC1 | x | 0.1%[46.1 µM] | 0.891µM* | x | x | x
O=c1cc(O)nc(-c2ccc(Cl)cc2)s1 | 29.4% | 9.6%[46.1 µM] | -4.7% | -1.9%[46.1 µM] | 20.9 | -1.2
COc1cc(/C=N/N=C(\N)c2nonc2N)cc(OC)c1O | -3.0% | 0.6% | 31.1% | 17.4%[46.1 µM] | 79.0* | 47.4*
Cc1ccc(C(=O)NC(C#N)=C(Cl)Cl)cc1 | 6.31µM* | u | u | u | 40.4 | 19.6
COc1cc(OC)cc(C(=O)NCCOC23CC4CC(CC(C4)C2)C3)c1 | u | u | -30.6% | -1.7%[46.1 µM] | -15.6 | -3.5
COC(=O)N1C(C=Cc2ccc3c(c2)OCO3)=Cc2ccccc2C1CC(C)=O (centres undefined) | x | u | x | -12.3%[14.2 µM] | x | x
COc1ccc(/C=C/C(=O)NC(C)CCc2ccccc2)cc1OC (centres undefined) | u | -19.1% | -18.0% | -2.0% | -8.5 | -1.8
O=C(/C=C/c1ccccc1Cl)N1CCC(c2nc3ccccc3o2)CC1 | x | 10.7%[46.1 µM] | -0.3% | u | x | x
CCSc1ncc(Cl)c(C(=O)Nc2c(C(=O)Nc3ccc(Cl)cc3)oc3ccccc23)n1 | x | 1.0%[46.1 µM] | -17.0% | u | x | x
CCOC(=O)C(NS(=O)(=O)c1ccccc1)(C(F)(F)F)P(=O)(OC(C)C)OC(C)C (centres undefined) | -12.7% | -16.7% | -4.9% | 10.2% | -10.6 | 1.6
O=c1cc(-c2cccc(F)c2)[nH]c2ccccc12 | 3.9%[8.37 µM] | u | -9.1% | u | -21.8 | 4.6
Cc1cc2oc(C(=O)Nc3nonc3C)c(C)c2cc1C | 12.4% | x | 37.4% | x | 165.1* | 56.7*
Cc1ccc(S(=O)(=O)NCC(c2ccco2)N2CCOCC2)cc1 (centres undefined) | 16.9% | 21.9%[46.1 µM] | -20.2% | 4.1% | 8.4 | -5.8
CCOc1ccccc1NC(=O)c1ccc(Cl)c(NC(=O)CC(c2ccccc2)c2ccccc2)c1 | 5.7% | -3.7% | x | 14.6µM* | 7.2 | -3.1
COc1ccc2c(C)nc(Nc3nc(C)c(C)c(=O)[nH]3)nc2c1 | u | u | 50.6% | u | 25.0 | 47.6*
COc1ccc(C(=O)NNC(=O)Cn2nc(C)cc2C)cc1S(=O)(=O)N1CCOCC1 | x | x | 0.0% | x | x | x

Bioassay records as filed in PubChem.
